We go through 40 compounds from PubChem BioAssay (NCI).

The panel holds about 83,000 compounds, 20% with a hit somewhere; the sample as a whole holds those more often.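 Assay: single dose, 48 h. Readout: percent growth (0 = no net growth; negative = cell death). Active: <10.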 A number with no mark means an inactive call. Calls of active or inactive are those of the source.

In this assay the test system is HL-60(TB) leukemia. The assay is described as follows: NCI-60 one-dose screen, 48 h (100 = growth as untreated, 0 = no growth, -100 = all killed). The settings on record: 10 µM unless noted.
For the compound `Cc1ccc(S(=O)(=O)N(c2ccc(Cl)cc2)c2ccc(Br)cc2C(=O)O)cc1`, the growth was 110%.

Regarding `COc1cc(/C=C2\C=C(c3ccc(F)cc3)N(Cc3ccccc3)C2=O)cc(OC)c1OC`, the growth is 75.9%.

Regarding `Cc1ccc(NC(=S)N/C=C(\c2ccccc2)S(=O)Cc2ccccc2)c(C)c1` (stereo not given), the growth is 96.8%. In the case of `COc1ccc2[nH]c(C(=O)OCc3ccc4cccc(O)c4n3)cc2c1` it was -36.8% (active); in that of `CCn1cc(C(=O)O)c(=O)c2cc(F)c(N3CCN(S(=O)(=O)c4ccc(Cl)cc4)CC3)cc21`, 8.96% (active). Regarding `COc1cccc(N=CNc2cccc(OC)c2)c1`, the growth is 96.7%.

In the case of `COc1ccc(/C=C2\CCCC3=C2N=C2SC(C)=NN2C3c2ccc(OC)c(OC)c2)cc1OC` (stereo not given), the growth was -14.5% (active).

`COc1ccc(-c2nc(SCC(=O)c3ccc(Br)cc3)[nH]c(=O)c2C#N)cc1`: the growth was 91.5%. With `CCCC(CC)(C(=O)Nc1ccc2nc(C)cc(N)c2c1)C(=O)Nc1ccc2nc(C)cc(N)c2c1` the figure was 100%; with `Cc1cc(N/N=C/c2nc(-c3ccc(Cl)cc3)oc2C)c2cc(Br)ccc2n1`, 59%. As for `COc1cc(CNS(=O)(=O)c2ccc(C)cc2)ccc1OCc1cn(-c2ccc(F)cc2)nn1`, the growth was 114%.

Regarding `CS(=O)(=O)c1ccc(-n2nc(-c3ccc(Br)cc3)c3ccccc3c2=O)cc1`, the growth is 93.3%. In the case of `COc1ccc(/C(C)=C(\c2ccc(Cl)cc2)c2ccc(OCCN3CCCCC3)cc2)cc1` it was 32.8%; in that of `CN(C)CC1(C)Cc2ccsc2C1O` (stereo not given), 93%. With `O=C1/C(=C\c2cccc3nccnc23)SC(=S)N1CCc1ccc(O)cc1` the figure was 79.5%; with `COc1cc2c(cc1OC)C(Sc1ccc(SC)cc1)c1c(nc(N)c(C#N)c1N)O2` (stereo not given), -52.9% (active). For the compound `CSc1ncc(C)c(Nc2ccc(Cl)cc2)n1`, the growth was 112%. In the case of `S=c1[nH]c2cc(Cl)ccc2s1` it was 97.4%. In the case of `Cc1c(C(=O)OCCO)cc(-c2ccc(Cl)cc2)n1-c1ccc(Cl)cc1Cl` it was 59.7%; in that of `CCC(C#N)(CC)c1ccccc1`, 102%. Take `O=c1[nH]nc(SC2CCCCC2)c(=O)[nH]1`: the growth is 108%.

Turning to `O=[N+]([O-])CC(O)c1ccccc1` (stereo not given), the growth was 99.4%. In the case of `CCOC(=O)C(C(=O)OCC)C(c1ccccc1)N1CCN(c2ccccc2)CC1` (stereo not given) it was 97.7%; in that of `CCc1cccc(C)c1NC(=O)c1sc2nc3c(cc2c1N)C(=O)CCC3`, -22.4% (active); in that of `O=C(Nc1ccc(-n2cc(-c3ccncc3)c(-c3ccc(O)c(Cl)c3)n2)cc1)c1cc(Cl)cc(Cl)c1`, 28.1%.

Take `O=C1Nc2ccccc2C1=NC1CCCCC1`: the growth is 110%.

In the case of `O=[N+]([O-])c1cnc(Sc2ccncn2)s1`, the growth is -20.2% (active). With `Cc1ncc(C(=O)Nc2ccc(CN3CCN(C)CC3)c(C(F)(F)F)c2)cc1C#Cc1cncc2ncccc12` the figure was 41.7%. In the case of `C#C[C@@]1(O)[C@@H](CO)O[C@@H](n2cc(Br)c3c(Cl)ccnc32)[C@@H]1O` it was -46.5% (active); in that of `O=[N+]([O-])c1ccccc1NC1c2ccccc2Oc2ccccc21`, -14.4% (active). Regarding `CC1=C(C(=O)Nc2ccc(F)cc2)C(c2ccc(C)cc2)C2=C(CC(C)(C)CC2=O)N1` (stereo not given), the growth is 114%. With `COc1ccc2c(c1)c(-c1nc(-c3cn(C)c4ncccc34)cs1)cn2CCO` the figure was 82.4%; with `O=C1c2c(c3c4ccccc4[nH]c3c3ccc4ccccc4c23)C(=O)N1CCN1CCNCC1`, 43.6%. With `CCn1c(SC/C(=N/O)c2ccccc2)nnc1-c1ccccc1` the figure was 103%; with `CCOC(=O)CNN`, 113%; with `COc1ccc(-c2nc(-c3nc4ccc(Cl)cc4[nH]3)c3ccccn23)cc1`, 82.8%. With `CC1(C)C(=NO)C(C)(C)C1=NO` the figure was 113%; with `Nc1nc2ccc([C@@H]3Nc4ccc5[nH]ncc5c4[C@H]4[C@H]5CCC(C5)[C@H]43)cc2s1`, 12.4%; with `N#Cc1c(-c2ccc(Cl)cc2)nc(NN=Cc2ccc[nH]2)nc1N1CCOCC1`, 2.28% (active). `O=C(Nc1nc(-c2ccc(Cl)cc2)cs1)c1cc(O)c(O)c(O)c1`: the growth is 10.4%.
